# Data from the supplement of paper PMC13380429.
# System: Vero E6 infected with SARS-CoV-2
# Assay: SARS-CoV-2 infection rate relative to infected DMSO; higher = more infection, active = 60 or less
# Details: 24 h
row,SMILES,SARS-CoV-2 infection rate
1,CCOC(=O)NNc1ccc(N(CC)CC(C)O)nn1 (stereo not drawn) [cadralazine] (10 µM),108% (inactive)
2,CN(CCOP(=O)(O)O)C(=N)N [creatinol-phosphate] (10 µM),95.5% (inactive)
3,CN1CCC(OC(c2ccccc2)c2ccccc2)CC1 [diphenylpyraline] (10 µM),82.5% (inactive)
4,CN(C)CCCC1(c2ccc(F)cc2)OCc2cc(C#N)ccc21 (stereo not drawn) [citalopram] (10 µM),107% (inactive)
5,COc1ccncc1C(=O)NC(=O)Nc1ccc(-c2ccccc2)c(C(F)(F)F)c1 [S1P1-agonist-III] (10 µM),100% (inactive)
6,CC(=O)N[C@@H](Cc1ccc(O)cc1)C(=O)O [N-acetyl-tyrosine] (10 µM),114% (inactive)
7,CC(C)(C)Sc1c(CC(C)(C)C(=O)O)n(Cc2ccc(Cl)cc2)c2ccc(OCc3ccc4ccccc4n3)cc12 [quiflapon] (10 µM),106% (inactive)
8,CC(Cc1ccccc1)NCCC(c1ccccc1)c1ccccc1 (stereo not drawn) [prenylamine] (10 µM),19.5% (active)
9,O=C(c1ccc(Nc2nccc(-c3cc4ccccc4s3)n2)cc1)N1CCC(N2CCCC2)CC1 (0.833333 µM),56% (active)
10,Cc1cc(C(=O)N2Cc3cnn(C)c3Nc3ccccc32)ccc1CNC(=O)N1CCC[C@H]1C(=S)N1CCCN(C)CC1 (10 µM),110% (inactive)
11,CC(C)OC(=O)C(C)(C)Oc1ccc(C(=O)c2ccc(Cl)cc2)cc1 [fenofibrate] (10 µM),101% (inactive)
12,O=C(OCC(O)CO)c1ccccc1Nc1ccnc2c(C(F)(F)F)cccc12 (stereo not drawn) [floctafenine] (10 µM),106% (inactive)
13,CCCCCCC[N+](CC)(CC)CCCCc1ccc(Cl)cc1 [clofilium] (10 µM),118% (inactive)
14,OCCCNc1ccccc1 [3-anilinopropan-1-ol] (10 µM),110% (inactive)
15,CC(=O)Nc1ccc(NC(=S)NC(=O)c2ccc(C(C)(C)C)cc2)cc1 [tenovin-1] (10 µM),109% (inactive)
16,Cc1cc(O)cc2c1O[C@](C)(CCC[C@H](C)CCC[C@H](C)CCCC(C)C)CC2 [D-delta-tocopherol] (10 µM),112% (inactive)
17,O=C1Nc2ccc(Cl)c3c2C1(CCCCN1CC=C(c2ccc(Cl)cc2)CC1)CCC3 (stereo not drawn) (0.833333 µM),106% (inactive)
18,Oc1cc(O)cc(O)c1 [phloroglucin] (10 µM),114% (inactive)
19,C[C@@H](N)[C@H]1CC[C@H](C(=O)Nc2ccncc2)CC1 (10 µM),106% (inactive)
20,C#C[C@]1(O)CC[C@H]2[C@@H]3CCC4=CC(=O)CCC4=C3C=C[C@@]21CC [gestrinone] (10 µM),103% (inactive)
21,CC[C@@H](C)N(C)C(=O)c1cc2ccccc2c(-c2ccccc2Cl)n1 (10 µM),111% (inactive)
22,COc1ccc2c(C)nc(Nc3nc(C)c(C)c(O)n3)nc2c1 [madrasin] (10 µM),107% (inactive)
23,Oc1cc2c(cc1O)CN(C(=S)NCCc1ccc(Cl)cc1)CCC2 [capsazepine] (10 µM),92.5% (inactive)
24,O=C(O)c1cc(O)c(O)c(O)c1 [gallic-acid] (10 µM),110% (inactive)
25,Cc1ccc(C(=O)N(CCCN)[C@@H](c2nc3cc(Cl)ccc3c(=O)n2Cc2ccccc2)C(C)C)cc1 [ispinesib] (0.833333 µM),110% (inactive)
26,N[C@@H]1CN(c2c(F)cc3c(=O)c(C(=O)O)cn([C@@H]4C[C@@H]4F)c3c2Cl)CC12CC2 [sitafloxacin] (10 µM),106% (inactive)
27,N#Cc1cccc(-c2nc(-c3cccnc3)no2)c1 (10 µM),98.5% (inactive)
28,C#C[C@]1(O)CC[C@H]2[C@@H]3CCc4cc(OC5CCCC5)ccc4[C@H]3CC[C@@]21C [quinestrol] (10 µM),102% (inactive)
